# Screening results from PubChem BioAssay.
# VP16 counter = counter-screen for ROR gamma inhibitors: Gal4-VP16 reporter; Drosophila S2 Gal4-VP16 UAS-luciferase, luminescence, 20 h; Potency, µM (series often up to 53.6 µM), inactives show top-dose activity, negative = inhibition, actives largely listed as inhibitors; 310,000 tested, 3.5% active; AID 2546;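 note: Gal4-VP16 expression switched on by copper sulfate through the metallothionein promoter; nearly all actives have a fitted effect of over 50% in size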
# RORg inh = ROR gamma (mouse) transcription inhibition; P51450; Drosophila S2 Gal4-RORgamma UAS-luciferase reporter, 20 h; Potency, µM (titrated, usually from 53.6 µM), for inactives: top-dose activity change, negative = inhibition, most hits filed as inhibitors; 310,000 tested, 5.4% active; note: nearly all actives have a fitted effect of over 60% in size
# Target sequence (P51450 whole entry, looked up, the tested form may be a part): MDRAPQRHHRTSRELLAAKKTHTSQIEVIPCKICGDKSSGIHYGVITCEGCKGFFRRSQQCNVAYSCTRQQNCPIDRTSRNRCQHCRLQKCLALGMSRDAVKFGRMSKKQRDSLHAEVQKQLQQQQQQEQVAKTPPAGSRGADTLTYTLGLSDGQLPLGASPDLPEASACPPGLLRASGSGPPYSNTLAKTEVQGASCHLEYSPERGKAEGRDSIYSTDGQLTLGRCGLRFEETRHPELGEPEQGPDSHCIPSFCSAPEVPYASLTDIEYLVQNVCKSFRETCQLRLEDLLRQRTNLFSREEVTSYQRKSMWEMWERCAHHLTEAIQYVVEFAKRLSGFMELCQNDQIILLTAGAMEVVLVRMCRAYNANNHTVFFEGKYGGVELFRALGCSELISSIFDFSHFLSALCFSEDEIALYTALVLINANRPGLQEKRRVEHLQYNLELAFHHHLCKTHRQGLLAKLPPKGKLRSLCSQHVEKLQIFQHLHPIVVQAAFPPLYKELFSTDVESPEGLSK
#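 Luciferase reporter read in Schneider cells carrying Gal4-RORγ (mouse) and UAS-Photinus luciferase; cells given compound 1 h before 700 uM copper sulfate induction, then incubated 20 h at ambient temperature.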
# KinaseGlo FLuc = blocks Kinase-Glo luciferase, a counter-screen artifact; Q27757; Kinase-Glo luciferase, ATP luminescence, 8 min; Potency, µM (highest dose often 38.3 µM), inactives show top-dose activity change, negative = inhibition, usual class: inhibitors; 200,000 tested, 0.28% active; AID 1379; note: nearly all actives have a fitted effect of over 60% in size
#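 Luminescence was the read-out, taken after 8-minute incubation at ambient temperature. Luciferase turned over luciferin with 10 uM ATP in imidazole pH 7.2 buffer containing KCl, MgCl2, Tween 20 and BSA.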
# The depositor's hits bear a star; u = inconclusive; x = no result shown; [ ] = remark or other dose. An excerpt weighted towards active compounds, which were near 6.4% of everything screened. Calls come from the whole dose curve; as a rule, active = well fitted curve in the direction sought with a large enough effect; inconclusive = small, poorly fitted or top-dose-only effect, or another doubt; inactive = no such curve, though single readings can be large; an effect the other way counts as inactive or inconclusive. % is set by controls: 0 for no effect and ±100 for the full control effect; potency is the fitted concentration of half-maximal effect.
SMILES,VP16 counter,RORg inh,KinaseGlo FLuc
Cc1ccc(C(=O)Nc2cnc3ccccn3c2=O)cc1,u,-25%,u
CN(C)CCCN(C(=O)c1ccc([N+](=O)[O-])s1)c1nc2cc3c(cc2s1)OCCO3,u,13µM*,x
CCOc1ccccc1NC(=O)c1c(NC(=O)CCC(=O)O)sc2c1CCCCC2,u,10µM*,-1%
CCCN(CCC)c1cc(Cl)nc(N)n1,-2%,13%,-2%
CCOC(=O)N1CCN(S(=O)(=O)c2ccc(C(=O)NNc3nc4ccc(Cl)cc4s3)cc2)CC1,u,7.1µM*,-1%
COc1cc(OC)cc(C(=O)NC(=S)NCc2ccco2)c1,11µM*,5µM*,-3%
CCc1cccc(NC(=S)N(CCOC)C(C)c2ccco2)c1 (configuration not stated),-3%,-23%,x
Cc1cc(C)n(-c2ncc(C#N)cn2)n1,6%,-2%,-2%
Cc1cc(C)c2nc3c(c([C@H](O)C4CCCCN4)c2c1)CC/C3=C/c1ccc(Cl)cc1 (some centres not stated),x,x,-5%[7.66 µM]
CCOC(=O)c1cc2c(nc1NC(=S)Nc1ccccc1)CC(C)(C)OC2,u,2.8µM*,1%
C[C@H]1CCC[C@]2(C)C[C@H]3OC(=O)C(CN4CCCCCC4)[C@H]3C=C12 (some centres not stated),-23%,u,x
Cc1cccc(OCCn2c(=O)sc3ccccc32)c1,-14%,-9%,-1%
COC(=O)Cc1ccc(NC(=S)NCc2cccc(OC)c2)cc1,8%[10 µM],13µM*,1%
CN(C)c1ccc(/C=N/N=C/c2ccccc2O)cc1,u,7.9µM*,-20%
Cn1ncc2c(NCCc3ccccc3)nc(Cl)nc21,x,x,-10%[7.66 µM]
COc1ccc(OC)c(C(=O)N/N=C/c2ccccn2)c1,1%,27%,x
O=C(CNC(=O)c1ccccc1Cl)c1ccccc1,-25%,8.9µM*,x
O=C(CSc1cccc[n+]1[O-])Nc1cccc(S(=O)(=O)NC2=NCCCCC2)c1,-9%,4%,1%
N/C(=N\OC(=O)c1ccc2c(c1)OCO2)c1cccnc1,u,-78%,u
CN1C(=S)SC2CS(=O)(=O)CC21 (configuration not stated),3%,-24%,x
COc1ccc(N2CCN(C(=O)Cc3ccc(Br)cc3)CC2)cc1,5%,13%,x
COc1ccccc1OCCn1cc(C(=O)O)c2ccccc21,-24%,0%,1%
CN1CCN(C(=S)NC(CC(=O)c2ccccc2)c2ccccc2)CC1 (configuration not stated),6%,-16%,x
CC(C)CC(=O)c1c[nH]c(C(=O)NCc2ccc(F)cc2)c1,4%,7%,x
Cn1c(-c2cnn(-c3ccccc3)c2N)n[nH]c1=S,-8%,-38%,-11%
SMILES,VP16 counter,RORg inh,KinaseGlo FLuc
O=C(CCc1ccccc1O)N/N=C/c1ccc(Sc2cccc3cccnc23)o1,-15%,u,-2%
COC(=O)c1ccc(NC(=O)CCN2C(=O)C3C4CCC(C4)C3C2=O)cc1 (configuration not stated),7%,u,x
Cc1ccc(C)c(NC(=S)N=Nc2c(O)n(C)c3ccc(S(=O)(=O)N4CCOCC4)cc23)c1,1.1µM*,0.63µM*,0%
CSCC[C@H](NC(=O)Nc1cccc(Br)c1)C(=O)O,-10%,8%,x
CCn1c(=S)sc2c(=O)n(CC(=O)NCCCc3ccccc3)c(C)nc21,-5%,20%,x
NC(=O)c1ccccc1NC(=O)/C=C/c1cccc(Cl)c1,1%,-16%,-5%
CC(C)CC(=O)NC(=S)Nc1ccc(CN2CCOCC2)cc1,11%,4.5µM*,x
CCCCc1cc(=O)oc2c(C)c(OCc3nn[nH]n3)ccc12,4%,14%,x
S=C(NCCCc1ccccc1)Nc1ccc(Cl)cc1,5µM*,4.5µM*,5%
CCc1cc2ccc(OC)cc2nc1SCC(=O)NNC(=O)c1ccco1,-1%,18µM*,2%
O=C(CSc1nnc(-c2cc3ccccc3cc2O)n1Cc1ccco1)c1ccc(F)cc1,14µM*,-33%,7%
Cc1cccc2c(CC(=O)Nc3ccccc3)noc12,-3%,-1%,-2%
C=CCOC(=O)c1sc(NC(=O)c2ccc(OC)cc2)nc1C,-13%,6.3µM*,-12%
